Inconclusive results are not listed. Entries that show only a call come without a potency. Unmarked numbers belong to inactive results. Activity calls are given as the source filed them. Calls come from the whole dose curve; as a rule, active = well fitted inhibition curve with a large enough effect; inconclusive = small, poorly fitted or top-dose-only effect; inactive = flat fitted curve, though single readings scatter.
assay: P-glycoprotein substrates identified in KB-8-5-11 adenocarcinoma cell line, qHTS therapeutic library screen (AID 1346987); settings: KB-8-5-11 (P-gp overexpressing) viability, CellTiter-Glo, 72 h; series mostly up to 44.5 µM; note: nearly all actives have a fitted effect of over 65% in size
Summary of the method: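 Compounds are pinned in dose-response onto KB-8-5-11 cells (500 cells/well, colchicine-free medium) and left 72 h at 37 degree C. CellTiter-Glo luminescence then yields AC50 values.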

SMILES	outcome	Potency	activity change, negative = cytotoxicity
CC1OC(OC2C(O)C(C(=O)O)OC(OC3CCC4(C)C(CCC5(C)C4C=CC4=C6CC(C)(C)CC(O)C6(C)CCC45C)C3(C)C)C2OC2OCC(O)C(O)C2O)C(O)C(O)C1O (stereo not given)	inactive [at 9.29 µM]	–	–
C[C@@H]1O[C@@H](OC[C@H]2O[C@@H](OCC3CCC4CC3C4(C)C)[C@H](O)[C@@H](O)[C@@H]2O)[C@H](O)[C@H](O)[C@H]1O (stereo not given in full)	–	inactive	–
CCOC(=O)c1ccnc(CNCC(=O)N(CC)CCN(C)C)c1	–	inactive	–
CCOC(=O)c1c(C)nn(-c2cccc([N+](=O)[O-])c2)c1C	–	inactive	–
CC1=C(C)C(=O)OC(C(C)(O)C2CCC3C4CC=C5CC(OC6OC(COC7OC(CO)C(O)C(O)C7O)C(O)C(O)C6O)CC(O)C5(C)C4CCC32C)C1 (stereo not given)	–	inactive	–
C=CC(C)(O)CO[C@@H]1O[C@H](CO)[C@@H](O)[C@H](O)[C@H]1O (stereo not given in full)	–	inactive	–
C=C[C@@]1(C)CC(=O)C2[C@](C)(O1)[C@@H](OC(C)=O)[C@@H](O)[C@H]1C(C)(C)CCC[C@]21C (stereo not given in full)	–	–	9.24% [at 9.29 µM]
C[C@@H]1O[C@@H](O[C@H]2[C@H](O[C@H]3[C@H](O[C@H]4CC[C@@]5(CO)C(CC[C@]6(C)C5CC=C5C7CC(C)(C)C[C@@H](O)[C@]7(C)CC[C@]56C)C4(C)C)O[C@H](C(=O)O)[C@@H](O)[C@@H]3O)OC[C@@H](O)[C@@H]2O)[C@H](O)[C@H](O)[C@H]1O (stereo not given in full)	inactive [at 9.29 µM]	–	–
C=C1CC23CCC4[C@@](C)(CCC[C@@]4(C)C(=O)O)C2CCC1C3 (stereo not given in full)	–	inactive	–
C=C(C)C1CC2(CO)C(=CC1=O)CCC(O)C2C (stereo not given)	–	inactive	–

From PubChem BioAssay (NCATS)
